Test results reported in PubChem BioAssay AID1159580 (chemical genetic matrix, 2015).
About 2,000 (36%) of roughly 5,500 compounds were called active. Inconclusive results (about 18%) are left out. No stated cut-off is given here; in the data, active means normalized growth mostly below about 0.91 (no sharp cut-off); inconclusive means no clear call, values can overlap the other calls; inactive means mostly above about 0.92. The list shows a part of the results.

Experiment: chemical genetic growth profiling, strain panel (AID 1159580);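 further: tested at 20 µM; growth read once vehicle control cultures reached saturation at 30 °C; 1 = growth at the plate median or of vehicle wells; lower values mean less growth of the strain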
Settings: S. cerevisiae deletion strains, growth OD

Measured: normalized growth

CC1/C(=N\O)C[C@@H]2C[C@H]1C2(C)C (some centres undefined)
inactive: locus YAL013W, strain DEP1, active compounds read low 1.01 | locus YBR021W, strain FUR4, active compounds read low 1.01 | locus YBR229C, strain ROT2, active compounds read low 1.01 | locus YCL029C, strain bik1, active compounds read low 0.994 | locus YDL035C, strain GPR1, active compounds read low 0.993 | locus YDL074C, strain BRE1, active compounds read low 1.04 | locus YDL101C, strain DUN1, active compounds read low 1.02 | locus YDL134C, strain PPH21, active compounds read low 1.01 | locus YDL185W, strain tfp1, active compounds read low 1.02 | locus YDL192W, strain arf1, active compounds read low 1.03 | locus YDR101C, strain arx1, active compounds read low 0.981 | locus YDR162C, strain NBP2, active compounds read low 1.02 | locus YDR318W, strain mcm21, active compounds read low 1.04 | locus YDR388W, active compounds read low 1.02 | locus YDR502C, strain sam2, active compounds read low 1.02 | locus YER110C, active compounds read low 1.01 | locus YER155C, strain BEM2, active compounds read low 1.01 | locus YER167W, strain BCK2, active compounds read low 1.01 | locus YGL078C, strain dbp3, active compounds read low 1.02 | locus YGL086W, strain mad1, active compounds read low 0.999 | locus YGL248W, strain PDE1, active compounds read low 1.03 | locus YGR078C, strain PAC10, active compounds read low 1.03 | locus YGR135W, strain pre9, active compounds read low 1.04 | locus YGR252W, strain gcn5, active compounds read low 1.01 | locus YHR030C, strain SLT2, active compounds read low 1.03 | locus YHR079C, strain IRE1 (second series), active compounds read low 1.03 | locus YHR079C, strain IRE1, active compounds read low 1.04 | locus YHR094C, strain hxt1, active compounds read low 1.01 | locus YHR129C, strain ARP1, active compounds read low 1.01 | locus YHR200W, strain rpn10, active compounds read low 1.03 | locus YIL066C, strain RNR3, active compounds read low 1.01 | locus YIL073C, strain SPO22, active compounds read low 1.05 | locus YIL125W, strain kgd1, active compounds read low 1.02 | locus YIR030C, strain dcg1, active compounds read low 1.02 | locus YJL095W, strain BCK1, active compounds read low 1.04 | locus YJL134W, strain LCB3, active compounds read low 1.02 | locus YJL168C, strain set2, active compounds read low 1.01 | locus YJL187C, strain SWE1 (second series), active compounds read low 1.03 | locus YJR043C, strain POL32, active compounds read low 0.994 | locus YJR066W, strain TOR1, active compounds read low 0.95 | locus YJR075W, strain HOC1, active compounds read low 1.03 | locus YKL009W, strain mrt4, active compounds read low 0.995 | locus YKL068W, active compounds read low 1.02 | locus YKL085W, strain MDH1 (second series), active compounds read low 1.02 | locus YKL085W, strain MDH1, active compounds read low 1.02 | locus YKL190W, strain CNB1, active compounds read low 1.01 | locus YKR001C, strain vps1, active compounds read low 1.05 | locus YLR039C, strain RIC1, active compounds read low 1.09 | locus YLR058C, strain SHM2, active compounds read low 1.02 | locus YLR102C, strain apc9, active compounds read low 1.05 | locus YLR113W, strain HOG1, active compounds read low 1.05 | locus YLR262C, strain YPT6, active compounds read low 1.1 | locus YLR268W, strain sec22, active compounds read low 1.02 | locus YLR371W, strain rom2, active compounds read low 1.04 | locus YLR418C, strain cdc73, active compounds read low 1.06 | locus YML016C, strain PPZ1, active compounds read low 1.02 | locus YML032C, strain rad52, active compounds read low 1.02 | locus YML124C, strain tub3, active compounds read low 1.01 | locus YMR078C, strain ctf18, active compounds read low 1.03 | locus YMR223W, strain ubp8, active compounds read low 1.02 | locus YMR307W, strain GAS1, active compounds read low 1.06 | locus YNL067W, strain RPL9B, active compounds read low 1.02 | locus YNL183C, strain NPR1, active compounds read low 0.951 | locus YNL233W, strain BNI4, active compounds read low 1.03 | locus YNL250W, strain rad50, active compounds read low 1.05 | locus YNL271C, strain bni1, active compounds read low 1.02 | locus YNL298W, strain CLA4, active compounds read low 1.02 | locus YNL307C, strain MCK1, active compounds read low 1.01 | locus YNR052C, strain pop2, active compounds read low 1.03 | locus YOL012C, strain htz1 1.25 | locus YOL147C, strain pex11, active compounds read low 1.01 | locus YOR061W, strain CKA2, active compounds read low 1.02 | locus YOR069W, strain VPS5, active compounds read low 1.01 | locus YOR136W, strain idh2, active compounds read low 1 | locus YOR144C, strain elg1, active compounds read low 1.01 | locus YOR184W, strain ser1, active compounds read low 0.926 | locus YOR231W, strain MKK1, active compounds read low 1.02 | locus YOR316C, strain cot1, active compounds read low 1.03 | locus YPL256C, strain CLN2, active compounds read low 1.05 | locus YPR119W, strain clb2, active compounds read low 1.03 | locus YPR141C, strain kar3, active compounds read low 1.02 | locus YPR163C, strain tif3, active compounds read low 1.03 | locus YPR167C, strain met16, active compounds read low 1.03 | strain wtn01, active compounds read low 0.995
